A short description of this assay: AlphaScreen signal with amyloid beta 1-40, late-stage follow-up, counter-screen for Wee1 degradation inhibitor project, biochemical, amplified proximity luminescence (AID 504929). Particulars: Abeta1-40 counterscreen, concentration not given here. Background: Alpha assays give light when donor and acceptor beads are brought close together.

The source made the active and inactive calls. No rule for the calls is given here.

Turning to `c1ccc2[nH]c(CNc3nc(N4CCOCC4)nc4c3ncn4-c3ccsc3)nc2c1`, the signal is 75% (active).

For `O=[N+]([O-])c1cccc2[nH]c(CNc3nc(N4CCOCC4)nc4c3ncn4-c3ccsc3)nc12`, the signal is 60% (active).

The values are drawn from PubChem BioAssay AID504929 (The Scripps Research Institute Molecular Screening Center, 2011).
